Common to all, as to assay: DAPPL (digital affinity profiling via proximity ligation, sequencing); 10 mM Tris-HCl pH 7.5, 50 mM NaCl, 1 mM DTT, 4% glycerol, room temperature, 30 min; GST-TFs on glutathione beads, 16-mer random dsDNA library, 0.1% formaldehyde crosslink after washing; high values mean tight binding
Details in all cases: protein: recombinant; tags: N-terminal GST; dsDNA, one strand shown

The target in test [1] is T1, FLI1 (Homo sapiens, UniProt Q01543 1-452).
T1 sequence: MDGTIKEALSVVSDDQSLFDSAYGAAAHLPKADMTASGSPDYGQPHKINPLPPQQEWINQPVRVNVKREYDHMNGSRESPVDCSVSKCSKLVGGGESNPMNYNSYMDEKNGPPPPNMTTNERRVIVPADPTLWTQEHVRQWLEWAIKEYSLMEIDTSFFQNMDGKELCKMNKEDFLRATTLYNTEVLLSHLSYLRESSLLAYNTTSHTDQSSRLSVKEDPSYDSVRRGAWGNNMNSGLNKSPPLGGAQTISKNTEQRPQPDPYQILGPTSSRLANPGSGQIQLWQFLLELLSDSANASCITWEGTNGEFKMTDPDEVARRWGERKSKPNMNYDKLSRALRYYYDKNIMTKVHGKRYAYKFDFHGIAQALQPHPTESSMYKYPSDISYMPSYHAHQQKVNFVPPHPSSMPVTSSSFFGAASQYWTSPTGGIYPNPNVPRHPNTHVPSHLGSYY
In a few lines:
(§1)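 Human transcription factors were made in yeast as GST fusions, captured on glutathione beads and barcoded with DNA. With a tag-only sample included, the pool was incubated with 200 nmole of a random double-stranded 16-mer DNA library in Tris/NaCl/DTT/glycerol buffer at room temperature for 30 min, then crosslinked with 0.1% formaldehyde after washing, ligated by proximity, amplified and sequenced. For binding signal, each hexamer's read frequency for a factor is divided by its frequency for the tag-only sample.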

Test [2] addresses T2, ELK1 (Homo sapiens, UniProt P19419 1-428).
T2 sequence: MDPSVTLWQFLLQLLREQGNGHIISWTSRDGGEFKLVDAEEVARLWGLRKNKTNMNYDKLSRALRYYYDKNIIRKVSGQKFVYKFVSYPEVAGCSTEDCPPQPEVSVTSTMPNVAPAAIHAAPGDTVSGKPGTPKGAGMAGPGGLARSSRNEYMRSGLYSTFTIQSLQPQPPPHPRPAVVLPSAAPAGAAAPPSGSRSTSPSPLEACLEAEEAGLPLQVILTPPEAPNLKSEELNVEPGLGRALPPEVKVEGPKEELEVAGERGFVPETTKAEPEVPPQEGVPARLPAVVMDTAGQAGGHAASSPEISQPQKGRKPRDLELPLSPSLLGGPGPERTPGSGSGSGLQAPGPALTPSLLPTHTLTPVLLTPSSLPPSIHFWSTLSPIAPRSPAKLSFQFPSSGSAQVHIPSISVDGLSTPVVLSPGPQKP
In a few lines:
as §1

The target in test [3] is T3, GABPA (Homo sapiens, UniProt Q06546 1-454).
T3 sequence: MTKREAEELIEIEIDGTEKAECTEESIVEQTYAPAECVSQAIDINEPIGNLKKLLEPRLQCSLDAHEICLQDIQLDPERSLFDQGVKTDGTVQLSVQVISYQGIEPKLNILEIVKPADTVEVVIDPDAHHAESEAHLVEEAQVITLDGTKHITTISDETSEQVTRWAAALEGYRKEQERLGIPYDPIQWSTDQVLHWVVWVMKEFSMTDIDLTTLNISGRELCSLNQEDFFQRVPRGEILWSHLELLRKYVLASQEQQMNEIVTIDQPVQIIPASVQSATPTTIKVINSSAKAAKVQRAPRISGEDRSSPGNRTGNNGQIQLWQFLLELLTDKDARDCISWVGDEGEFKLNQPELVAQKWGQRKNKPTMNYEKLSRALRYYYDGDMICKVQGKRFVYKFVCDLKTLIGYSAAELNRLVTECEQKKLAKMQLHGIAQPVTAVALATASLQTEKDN
In a few lines:
as §1

For test [4], the target named is T4, ERG (Homo sapiens, UniProt P11308 1-479).
T4 sequence: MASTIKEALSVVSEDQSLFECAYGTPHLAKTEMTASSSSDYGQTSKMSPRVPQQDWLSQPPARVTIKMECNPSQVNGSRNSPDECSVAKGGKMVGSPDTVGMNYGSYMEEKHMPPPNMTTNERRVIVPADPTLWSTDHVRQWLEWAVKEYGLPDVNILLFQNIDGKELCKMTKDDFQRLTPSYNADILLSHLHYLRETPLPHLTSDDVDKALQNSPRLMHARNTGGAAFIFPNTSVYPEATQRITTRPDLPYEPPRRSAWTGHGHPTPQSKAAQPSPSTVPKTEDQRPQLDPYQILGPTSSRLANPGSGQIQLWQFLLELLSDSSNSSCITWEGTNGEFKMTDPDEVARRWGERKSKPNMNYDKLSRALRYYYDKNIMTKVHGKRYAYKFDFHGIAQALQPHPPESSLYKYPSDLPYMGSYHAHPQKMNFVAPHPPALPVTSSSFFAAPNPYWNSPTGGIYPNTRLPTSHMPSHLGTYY
In a few lines:
as §1

The target of test [5] is ELF1 (Homo sapiens, UniProt P32519 1-619). The method, boiled down: as §1
Test [6] concerns the target T5, EHF (Homo sapiens, UniProt Q9NZC4 1-300).
T5 sequence: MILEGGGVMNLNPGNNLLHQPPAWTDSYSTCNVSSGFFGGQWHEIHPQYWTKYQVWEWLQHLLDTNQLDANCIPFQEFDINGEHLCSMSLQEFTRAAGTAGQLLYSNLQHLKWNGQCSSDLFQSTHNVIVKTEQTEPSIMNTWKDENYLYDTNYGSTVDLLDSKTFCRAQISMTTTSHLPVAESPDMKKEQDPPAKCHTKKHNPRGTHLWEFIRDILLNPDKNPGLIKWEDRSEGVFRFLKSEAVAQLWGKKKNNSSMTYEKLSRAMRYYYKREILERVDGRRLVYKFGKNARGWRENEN
In a few lines:
as §1

Test [7] addresses SPIB (Homo sapiens, UniProt Q01892 1-262). In a few lines: as §1
The target in test [8] is T6, ELK3 (Homo sapiens, UniProt P41970 1-407).
T6 sequence: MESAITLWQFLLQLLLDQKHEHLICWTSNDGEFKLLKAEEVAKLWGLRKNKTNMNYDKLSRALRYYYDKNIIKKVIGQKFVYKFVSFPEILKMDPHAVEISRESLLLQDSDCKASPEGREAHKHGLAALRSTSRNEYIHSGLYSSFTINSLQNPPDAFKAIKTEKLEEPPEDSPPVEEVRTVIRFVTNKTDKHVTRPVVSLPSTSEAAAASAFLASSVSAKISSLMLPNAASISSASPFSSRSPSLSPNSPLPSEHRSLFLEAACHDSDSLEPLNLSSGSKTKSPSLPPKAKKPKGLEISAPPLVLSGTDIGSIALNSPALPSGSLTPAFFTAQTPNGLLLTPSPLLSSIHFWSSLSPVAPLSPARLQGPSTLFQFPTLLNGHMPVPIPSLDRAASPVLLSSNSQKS
In a few lines:
as §1

In test [9] the target is ELF4 (Homo sapiens, UniProt Q99607 1-663). The method, boiled down: as §1
In test [10] the target is T7, ELK4 (Homo sapiens, UniProt P28324-2 1-405).
T7 sequence: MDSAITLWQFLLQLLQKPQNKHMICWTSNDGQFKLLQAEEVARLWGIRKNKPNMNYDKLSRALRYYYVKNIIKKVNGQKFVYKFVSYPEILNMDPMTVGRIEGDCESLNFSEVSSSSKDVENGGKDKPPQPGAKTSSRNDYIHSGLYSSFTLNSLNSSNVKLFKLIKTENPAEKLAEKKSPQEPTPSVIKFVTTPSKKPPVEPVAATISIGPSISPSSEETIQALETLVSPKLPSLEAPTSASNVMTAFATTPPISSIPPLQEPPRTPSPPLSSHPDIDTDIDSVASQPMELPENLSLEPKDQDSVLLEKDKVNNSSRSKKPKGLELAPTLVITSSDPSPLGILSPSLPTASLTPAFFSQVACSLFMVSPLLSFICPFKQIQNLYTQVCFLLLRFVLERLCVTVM
In a few lines: as §1

The target in test [11] is T8, ELF3 (Homo sapiens, UniProt P78545 1-371).
T8 sequence: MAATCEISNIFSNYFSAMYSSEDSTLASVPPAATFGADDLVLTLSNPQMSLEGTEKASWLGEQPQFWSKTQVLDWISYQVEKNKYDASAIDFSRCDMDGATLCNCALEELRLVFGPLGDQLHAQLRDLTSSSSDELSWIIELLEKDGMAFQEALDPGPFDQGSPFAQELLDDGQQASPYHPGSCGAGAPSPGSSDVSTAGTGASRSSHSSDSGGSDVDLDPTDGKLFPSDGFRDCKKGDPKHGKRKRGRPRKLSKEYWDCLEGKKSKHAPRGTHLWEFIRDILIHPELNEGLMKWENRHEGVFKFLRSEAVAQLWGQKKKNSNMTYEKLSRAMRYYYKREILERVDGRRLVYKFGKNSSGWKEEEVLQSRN
The method, boiled down:
as §1

In test [12] the target is ETV1 (Homo sapiens, UniProt P50549 1-477). In a few lines:
as §1

In test [13] the target is T9, ERF (Homo sapiens, UniProt P50548 1-548).
T9 sequence: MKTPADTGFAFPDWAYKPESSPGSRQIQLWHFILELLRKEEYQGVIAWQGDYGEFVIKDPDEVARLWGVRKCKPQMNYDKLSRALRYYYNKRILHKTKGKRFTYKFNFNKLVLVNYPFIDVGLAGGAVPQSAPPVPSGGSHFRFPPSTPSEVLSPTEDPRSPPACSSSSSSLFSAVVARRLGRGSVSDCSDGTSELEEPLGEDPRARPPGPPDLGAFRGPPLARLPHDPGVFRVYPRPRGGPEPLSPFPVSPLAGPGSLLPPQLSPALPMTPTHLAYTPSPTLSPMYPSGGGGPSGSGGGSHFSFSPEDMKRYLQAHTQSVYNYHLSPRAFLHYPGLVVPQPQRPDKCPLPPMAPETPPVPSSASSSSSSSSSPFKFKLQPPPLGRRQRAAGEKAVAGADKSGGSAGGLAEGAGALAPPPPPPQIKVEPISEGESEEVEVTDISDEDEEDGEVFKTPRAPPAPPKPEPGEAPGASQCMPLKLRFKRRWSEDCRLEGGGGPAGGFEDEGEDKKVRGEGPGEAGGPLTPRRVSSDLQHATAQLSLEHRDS
In a few lines: as §1

The target in test [14] is T10, ETV3L (Homo sapiens, UniProt Q6ZN32 1-361).
T10 sequence: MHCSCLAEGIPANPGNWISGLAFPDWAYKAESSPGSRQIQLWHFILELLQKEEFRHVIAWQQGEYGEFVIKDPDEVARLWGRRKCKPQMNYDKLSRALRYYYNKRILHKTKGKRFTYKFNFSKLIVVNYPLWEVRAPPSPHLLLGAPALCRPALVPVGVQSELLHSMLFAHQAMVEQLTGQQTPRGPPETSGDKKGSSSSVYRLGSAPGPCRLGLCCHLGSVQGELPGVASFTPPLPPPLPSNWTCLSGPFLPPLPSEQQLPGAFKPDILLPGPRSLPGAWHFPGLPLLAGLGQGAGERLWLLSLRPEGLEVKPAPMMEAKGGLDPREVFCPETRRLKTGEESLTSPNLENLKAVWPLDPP
The method, boiled down: as §1

The target of test [15] is T11, ETS2 (Homo sapiens, UniProt P15036 1-469).
T11 sequence: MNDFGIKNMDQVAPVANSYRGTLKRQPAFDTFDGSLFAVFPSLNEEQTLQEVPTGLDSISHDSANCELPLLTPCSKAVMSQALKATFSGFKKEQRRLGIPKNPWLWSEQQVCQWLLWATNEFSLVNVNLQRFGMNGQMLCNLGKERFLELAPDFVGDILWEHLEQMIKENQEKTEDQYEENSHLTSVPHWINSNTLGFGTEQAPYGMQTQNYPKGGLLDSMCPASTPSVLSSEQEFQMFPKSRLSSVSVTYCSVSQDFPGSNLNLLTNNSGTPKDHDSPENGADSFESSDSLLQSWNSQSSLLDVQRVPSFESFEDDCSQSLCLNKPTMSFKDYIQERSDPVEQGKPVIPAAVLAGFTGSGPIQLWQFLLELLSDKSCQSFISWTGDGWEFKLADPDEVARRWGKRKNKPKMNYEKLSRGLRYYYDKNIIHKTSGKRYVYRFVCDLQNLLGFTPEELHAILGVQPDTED
The method, boiled down:
as §1

Test [16] concerns the target T12, ETV3 (Homo sapiens, UniProt P41162-2 1-143).
T12 sequence: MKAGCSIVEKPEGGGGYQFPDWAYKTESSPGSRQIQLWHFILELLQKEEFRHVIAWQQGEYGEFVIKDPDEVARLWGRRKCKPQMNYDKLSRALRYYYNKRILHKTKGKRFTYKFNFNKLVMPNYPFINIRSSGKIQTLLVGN
In a few lines:
as §1

Test [17] deals with ETV6 (Homo sapiens, UniProt P41212 1-452). In a few lines: as §1
ETV6, sequence (P41212 whole entry): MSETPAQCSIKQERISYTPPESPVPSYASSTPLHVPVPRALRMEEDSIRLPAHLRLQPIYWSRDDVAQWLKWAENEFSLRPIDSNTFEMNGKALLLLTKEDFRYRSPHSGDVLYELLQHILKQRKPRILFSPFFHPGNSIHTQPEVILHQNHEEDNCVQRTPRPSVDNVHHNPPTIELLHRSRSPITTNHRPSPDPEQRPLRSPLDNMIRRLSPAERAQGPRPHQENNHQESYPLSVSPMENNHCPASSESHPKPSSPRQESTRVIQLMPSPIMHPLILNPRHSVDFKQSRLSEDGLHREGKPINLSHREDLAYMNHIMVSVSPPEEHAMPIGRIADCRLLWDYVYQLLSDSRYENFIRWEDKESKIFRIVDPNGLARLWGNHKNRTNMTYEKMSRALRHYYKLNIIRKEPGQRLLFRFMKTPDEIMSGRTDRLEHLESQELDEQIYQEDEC

ELF1, sequence (P32519 whole entry): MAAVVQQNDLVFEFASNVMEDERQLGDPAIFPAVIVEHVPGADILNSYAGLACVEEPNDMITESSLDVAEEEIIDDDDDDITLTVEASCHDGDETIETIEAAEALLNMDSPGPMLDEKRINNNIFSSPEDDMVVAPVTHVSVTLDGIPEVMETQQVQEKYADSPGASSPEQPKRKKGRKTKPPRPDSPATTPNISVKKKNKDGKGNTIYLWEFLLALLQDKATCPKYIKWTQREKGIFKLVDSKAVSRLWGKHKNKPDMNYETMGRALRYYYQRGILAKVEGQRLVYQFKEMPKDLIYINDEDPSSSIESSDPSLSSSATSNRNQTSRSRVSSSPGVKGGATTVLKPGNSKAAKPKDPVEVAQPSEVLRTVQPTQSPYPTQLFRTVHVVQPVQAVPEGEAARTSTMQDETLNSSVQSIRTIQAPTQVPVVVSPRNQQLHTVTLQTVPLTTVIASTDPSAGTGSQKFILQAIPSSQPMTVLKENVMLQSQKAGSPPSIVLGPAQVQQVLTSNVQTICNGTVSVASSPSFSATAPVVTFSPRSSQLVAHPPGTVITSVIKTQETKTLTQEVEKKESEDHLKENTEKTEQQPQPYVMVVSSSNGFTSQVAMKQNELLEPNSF
SPIB, sequence (Q01892 whole entry): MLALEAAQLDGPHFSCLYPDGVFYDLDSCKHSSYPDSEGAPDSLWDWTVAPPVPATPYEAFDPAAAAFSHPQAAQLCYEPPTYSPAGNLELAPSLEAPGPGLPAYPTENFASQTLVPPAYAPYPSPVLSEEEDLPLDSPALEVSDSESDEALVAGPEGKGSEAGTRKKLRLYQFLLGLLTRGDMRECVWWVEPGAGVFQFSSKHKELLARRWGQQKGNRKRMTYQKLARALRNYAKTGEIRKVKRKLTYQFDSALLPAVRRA
ETV1, sequence (P50549 whole entry): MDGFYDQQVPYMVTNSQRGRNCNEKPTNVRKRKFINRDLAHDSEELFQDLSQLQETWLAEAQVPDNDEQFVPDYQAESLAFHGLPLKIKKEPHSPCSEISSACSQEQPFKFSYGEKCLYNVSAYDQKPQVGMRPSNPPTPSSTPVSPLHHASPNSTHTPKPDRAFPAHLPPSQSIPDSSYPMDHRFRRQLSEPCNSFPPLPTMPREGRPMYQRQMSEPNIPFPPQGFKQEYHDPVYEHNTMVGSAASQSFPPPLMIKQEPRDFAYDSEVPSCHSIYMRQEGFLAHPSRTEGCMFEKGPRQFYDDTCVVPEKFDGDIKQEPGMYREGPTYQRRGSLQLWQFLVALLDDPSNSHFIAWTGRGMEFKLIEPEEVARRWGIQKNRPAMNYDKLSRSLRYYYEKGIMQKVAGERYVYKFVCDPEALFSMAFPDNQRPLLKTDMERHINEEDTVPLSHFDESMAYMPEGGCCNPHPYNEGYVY
ELF4, sequence (Q99607 whole entry): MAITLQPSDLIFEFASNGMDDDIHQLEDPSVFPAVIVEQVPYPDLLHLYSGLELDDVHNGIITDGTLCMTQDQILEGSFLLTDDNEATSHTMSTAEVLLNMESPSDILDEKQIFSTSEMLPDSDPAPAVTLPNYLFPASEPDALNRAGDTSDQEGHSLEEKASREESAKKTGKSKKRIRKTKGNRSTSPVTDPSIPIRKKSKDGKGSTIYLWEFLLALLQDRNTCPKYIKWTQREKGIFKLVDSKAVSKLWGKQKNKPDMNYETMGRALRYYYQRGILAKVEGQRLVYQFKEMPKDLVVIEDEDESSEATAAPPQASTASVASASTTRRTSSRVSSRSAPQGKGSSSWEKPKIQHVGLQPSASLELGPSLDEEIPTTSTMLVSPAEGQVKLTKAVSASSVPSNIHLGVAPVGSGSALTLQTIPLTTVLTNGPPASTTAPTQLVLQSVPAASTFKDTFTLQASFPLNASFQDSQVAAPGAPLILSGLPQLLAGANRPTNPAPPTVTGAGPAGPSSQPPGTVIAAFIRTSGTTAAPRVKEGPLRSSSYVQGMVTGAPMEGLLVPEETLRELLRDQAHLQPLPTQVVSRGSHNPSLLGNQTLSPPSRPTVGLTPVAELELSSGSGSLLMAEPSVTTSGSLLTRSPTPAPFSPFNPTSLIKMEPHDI

GATCCA: the binding signal was 1.01 fold enrichment (6-mer frequency, TF over GST control) in test [1]; 1.08 fold enrichment (6-mer frequency, TF over GST control) in [2]; 1.16 fold enrichment (6-mer frequency, TF over GST control) in [3]; 1.03 fold enrichment (6-mer frequency, TF over GST control) in [4]; 1.04 fold enrichment (6-mer frequency, TF over GST control) in [5]; 1.07 fold enrichment (6-mer frequency, TF over GST control) in [6]. Besides, the binding signal is 1.08 fold enrichment (6-mer frequency, TF over GST control) in [7]; 1.02 fold enrichment (6-mer frequency, TF over GST control) in test [8]; 1.05 fold enrichment (6-mer frequency, TF over GST control) in test [9]; 1.03 fold enrichment (6-mer frequency, TF over GST control) in [10]; 1.15 fold enrichment (6-mer frequency, TF over GST control) in test [11]; 1.07 fold enrichment (6-mer frequency, TF over GST control) in test [12]. In addition, the binding signal was 1.03 fold enrichment (6-mer frequency, TF over GST control) in test [13]; 1.06 fold enrichment (6-mer frequency, TF over GST control) in test [14]; 1.09 fold enrichment (6-mer frequency, TF over GST control) in test [15]; 1.05 fold enrichment (6-mer frequency, TF over GST control) in [16]; 1.05 fold enrichment (6-mer frequency, TF over GST control) in test [17].

Values taken from PMC7862700, “An all-to-all approach to the identification of sequence-specific readers for epigenetic DNA modifications on cytosine”.
